Hits are enriched below; roughly 7.6% of the tested compounds scored in any of these assays.
MCF10A rerep – A quantitative high throughput screen for small molecules that induce DNA re-replication in MCF 10a normal breast cells | MCF 10A DNA re-replication, Hoechst nuclear intensity, 48 h | Potency, µM (highest dose often 46.1 µM), for inactives: at the top dose activity, positive = re-replication, hits mostly activators | 350,000 compounds, 2.9% hits | AID 624296, 2012; also: potency is read from the fitted curve at half-maximal effect; % of control where 0% means no effect; nearly all actives have a fitted effect of over 50% in size
SW480 rereplic – A quantitative high throughput screen for small molecules that induce DNA re-replication in SW480 colon adenocarcinoma cells; SW480 DNA re-replication, Hoechst DNA content imaging, 48 h; Potency, µM (titrated, usually from 46.1 µM), for the others: at the highest dose re-replication activation, most hits filed as activators; 340,000 compounds, 1.8% hits; AID 624297, 2012; also: potency is read from the fitted curve at half-maximal effect; % of control where 0% means no effect; nearly all actives have a fitted effect of over 55% in size
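Treated cells incubate 48 hr (37 C, 5% CO2), are stained 40 min with Hoechst, and nuclear fluorescence is enumerated; a rise in nuclei with high DNA signal marks re-replication.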
KCNH2 3.1 block – qHTS for Inhibitors of KCHN2 3.1: Mutant qHTS | Potassium voltage-gated channel subfamily H member 2, brain isoform KCNH2 3.1 (human) | U2OS KCNH2 3.1, thallium flux FluxOr; active compounds read low | activity change, % (tested at about 1.8 µM) | 340,000 compounds, 0.95% hits;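 active = maximum activity change below -70%; inconclusive = maximum activity change from -70% to -50%; inactive = maximum activity change above -50%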;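 also: thallium influx rate constant from kinetic fluorescence after stimulation buffer; % is scaled to controls: 0 for no effect and ±100 for the full control effect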
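Measured as rate of thallium-driven FluxOr signal in transduced U2OS cells carrying the 3.1 channel, read kinetically for 2 min upon stimulation; values are rate constants scaled to DMSO control wells.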
KCNH2 WT inh – qHTS for Inhibitors of KCHN2 3.1: Wildtype qHTS; Voltage-gated inwardly rectifying potassium channel KCNH2 (Homo sapiens), Q12809; U2OS, BacMam KCNH2, thallium flux FluxOr; active compounds read low; activity change, % at 1.84 µM; 340,000 compounds, 0.37% hits; AID 720551, 2013;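 active = maximum activity change below -70%; inconclusive = maximum activity change between -70% and -50%; inactive = maximum activity change above -50%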; also: % is scaled to controls: 0 for no effect and ±100 for the full control effect
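U2OS cells transduced with wild-type KCNH2 virus are loaded with FluxOr dye for 45 min, and thallium flux is measured in kinetic reads before and after stimulation buffer. Rate constants are normalized to DMSO controls.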
KB-V1 MDR tox – qHTS assay for MDR1-selective chemotherapeutics: Primary screen using the drug-selected MDR subline cells KB-V1; KB-V1 MDR cells viability, CellTiter-Glo, 72 h; Potency, µM (series often up to 46.1 µM), usual class: cytotoxic; 400,000 compounds, 3.4% hits; also: potency is read from the fitted curve at half-maximal effect; % is scaled to controls: 0 for no effect and ±100 for the full control effect; nearly all actives have a fitted effect of over 60% in size
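KB-V1, DMEM (no phenol red) + 10% FBS; cpd pin-transferred, titration series; 72 h, 37 degrees C; CellTiter-Glo, luminescence. Data normalized, curve-fit.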
KB-3-1 cytotox – qHTS assay for MDR1-selective chemotherapeutics: Primary screen using the parental adenocarcinoma cell KB-3-1; Potency, µM (highest dose often 46.1 µM), usual class: cytotoxic; KB-3-1 viability, CellTiter-Glo ATP luminescence, 72 h; AID 1347075, 2019; 400,000 compounds, 1.4% hits; also: potency is read from the fitted curve at half-maximal effect; % is scaled to controls: 0 for no effect and ±100 for the full control effect; nearly all actives have a fitted effect of over 60% in size
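Luminescent ATP read-out (CellTiter-Glo) measures survival of drug-naive KB-3-1 cells after 72 h compound exposure at 37 °C. Titration series was screened from lowest to highest concentration, with DMSO vehicle plates as background controls.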
* hit, by the source's call. Unless noted, calls follow the shape of the dose curve; as a rule, active = well fitted curve in the direction sought with a large enough effect; inconclusive = small, poorly fitted or top-dose-only effect, or another doubt; inactive = no such curve, though single readings can be large; an effect the other way counts as inactive or inconclusive.

Results for Cc1cc(C)c(/C=C(\C#N)S(=O)(=O)c2ccccc2)[nH]1 ?
MCF10A rerep: 18µM*; SW480 rereplic: 0%; KCNH2 3.1 block: -7; KCNH2 WT inh: -11; KB-V1 MDR tox: inconclusive; KB-3-1 cytotox: inactive

What do the screens show for `Cc1ccc(S(=O)(=O)Nc2ncnc3sc(C)c(C)c23)cc1`?
MCF10A rerep: inconclusive; SW480 rereplic: -4%; KCNH2 3.1 block: 7; KCNH2 WT inh: 0; KB-V1 MDR tox: 3.7µM*; KB-3-1 cytotox: inconclusive

What do the screens show for `CCc1ccc2oc(C(=O)NCCc3ccc(OC)c(OC)c3)cc(=O)c2c1`?
KB-V1 MDR tox: 5.2µM*; KB-3-1 cytotox: 16µM*

Results for Cc1ccc(S(=O)(=O)N2CCN(C(=O)COC(=O)c3cccnc3Cl)CC2)c(C)c1 ?
MCF10A rerep: 7%; SW480 rereplic: -9%; KCNH2 3.1 block: -4; KCNH2 WT inh: 7; KB-V1 MDR tox: inactive; KB-3-1 cytotox: inactive

What do the screens show for `COC(=O)c1c(C)cccc1C1CN=NC12Cc1ccccc1C2=O` (stereo not given)?
MCF10A rerep: -5%; SW480 rereplic: -4%; KCNH2 3.1 block: -5; KCNH2 WT inh: -5; KB-V1 MDR tox: 21µM*; KB-3-1 cytotox: inactive

How did O=C(N/N=C/c1c[nH]c2ccccc12)c1[nH]c2ccc(Br)cc2c1-c1ccccc1 do in these assays?
MCF10A rerep: inconclusive; SW480 rereplic: 8.2µM*; KCNH2 3.1 block: -1; KCNH2 WT inh: 0; KB-V1 MDR tox: inconclusive; KB-3-1 cytotox: 1.6µM*

Results for COc1cc(/C=C2\SC(=O)N(c3ccc(O)cc3)C2=O)cc(OC)c1OC ?
MCF10A rerep: inconclusive; SW480 rereplic: 3%; KCNH2 3.1 block: 1; KCNH2 WT inh: -3; KB-V1 MDR tox: inactive; KB-3-1 cytotox: inactive

What do the screens show for `CCn1c(C(=O)O)c(CC(=O)Nc2ccccc2OC)c2ccccc21`?
MCF10A rerep: -10%; SW480 rereplic: -13%; KCNH2 3.1 block: 10; KCNH2 WT inh: -1; KB-V1 MDR tox: inactive; KB-3-1 cytotox: inactive

How did Cc1n[nH]c(C)c1Sc1ccccc1[N+](=O)[O-] do in these assays?
MCF10A rerep: 4%; SW480 rereplic: 1%; KCNH2 3.1 block: -3; KCNH2 WT inh: -14; KB-V1 MDR tox: inactive; KB-3-1 cytotox: inactive

Results for CC1(C)CCN2CCC(C)(C)c3c(O)ccc1c32 ?
MCF10A rerep: 13µM*; SW480 rereplic: inconclusive; KCNH2 3.1 block: -16; KCNH2 WT inh: -6; KB-V1 MDR tox: inactive; KB-3-1 cytotox: inconclusive

Results for CC(C)(C)C(=O)Oc1ccc(S(=O)(=O)Nc2ccccc2C(=O)NCC(=O)O)cc1 ?
MCF10A rerep: -2%; SW480 rereplic: -3%

How did COc1ccc(-n2c(C)cc(/C=C3/SC(=S)N(C)C3=O)c2C)cc1 do in these assays?
MCF10A rerep: -8%; SW480 rereplic: -86%; KCNH2 3.1 block: 5; KCNH2 WT inh: -3; KB-V1 MDR tox: inactive; KB-3-1 cytotox: inactive

How did CCN(CC)c1ccc(NC(=O)c2ccccc2F)cc1S(=O)(=O)Nc1ccccc1OC do in these assays?
MCF10A rerep: 2%; SW480 rereplic: -79%; KCNH2 3.1 block: 13; KCNH2 WT inh: -2; KB-V1 MDR tox: 9.2µM*; KB-3-1 cytotox: inactive

What do the screens show for `O=C1[C@H](Cc2ccccc2)NCC=CC[C@H](c2ccco2)N1Cc1ccccc1`?
MCF10A rerep: -2%; SW480 rereplic: inconclusive; KCNH2 3.1 block: 5; KCNH2 WT inh: 4; KB-V1 MDR tox: inactive; KB-3-1 cytotox: inactive

How did O=C(O)c1cc2c(cc1NC(=O)c1ccccc1OC(F)F)OCCCO2 do in these assays?
MCF10A rerep: -27%; SW480 rereplic: -9%; KCNH2 3.1 block: -15; KCNH2 WT inh: 26; KB-V1 MDR tox: inactive; KB-3-1 cytotox: inactive

Results for Cc1cc(C(C)(C)C)ccc1OCCOCCN1CCCC1 ?
MCF10A rerep: inconclusive; SW480 rereplic: 8%; KCNH2 3.1 block: -2; KCNH2 WT inh: 35; KB-V1 MDR tox: inactive; KB-3-1 cytotox: inactive

What do the screens show for `COc1ccc(NC(C)=O)cc1S(=O)(=O)N1CCc2ccccc21`?
MCF10A rerep: inconclusive; SW480 rereplic: -6%; KCNH2 3.1 block: -3; KCNH2 WT inh: 0; KB-V1 MDR tox: inactive; KB-3-1 cytotox: inactive

What do the screens show for `O=C(NCCCn1ccnc1)/C(=C/c1ccccc1)NC(=O)c1ccccc1`?
MCF10A rerep: 1%; SW480 rereplic: -8%; KCNH2 3.1 block: -113*; KCNH2 WT inh: -137*; KB-V1 MDR tox: inactive; KB-3-1 cytotox: inactive

Results for O=C(Cc1ccccc1)Nc1ccccc1Sc1ccccc1 ?
MCF10A rerep: -2%; SW480 rereplic: -90%; KCNH2 3.1 block: 2; KCNH2 WT inh: 1; KB-V1 MDR tox: inactive; KB-3-1 cytotox: inactive

What do the screens show for `COCCNC(=O)C(c1ccc(F)cc1)N(C(=O)CCC(=O)Nc1ccccn1)c1cccc(C)c1` (stereo not given)?
MCF10A rerep: -2%; SW480 rereplic: -26%; KCNH2 3.1 block: 4; KCNH2 WT inh: -2; KB-V1 MDR tox: inactive; KB-3-1 cytotox: inactive

How did CC(C)C[C@@H](NC(=O)[C@@H](Cc1ccccc1)NC(=O)c1cnccn1)B(O)O do in these assays?
MCF10A rerep: 57%; SW480 rereplic: 0.0042µM*

How did CCOC(=O)/C=c1\s/c(=C\c2ccccc2C)c(=O)n1CC(=O)NCc1ccc2c(c1)OCO2 do in these assays?
MCF10A rerep: inconclusive; SW480 rereplic: inconclusive; KCNH2 3.1 block: 5; KCNH2 WT inh: -4; KB-V1 MDR tox: 3.3µM*; KB-3-1 cytotox: inactive

What do the screens show for `Cc1ccc2[nH]c(=O)c(CN(CCCO)Cc3nnnn3Cc3ccccc3)cc2c1`?
KB-V1 MDR tox: inactive; KB-3-1 cytotox: inactive

How did CCOc1ccc(C2CC(=O)NC3=C2C(=O)CCC3)cc1 (stereo not given) do in these assays?
MCF10A rerep: -2%; SW480 rereplic: -4%; KCNH2 3.1 block: 7; KCNH2 WT inh: 17; KB-V1 MDR tox: inactive; KB-3-1 cytotox: inactive

Results for COc1ccccc1N1CCN(c2ncnc3c2oc2ccccc23)CC1 ?
MCF10A rerep: 3.3µM*; SW480 rereplic: 21µM*; KCNH2 3.1 block: -2; KCNH2 WT inh: 12; KB-V1 MDR tox: 6.5µM*; KB-3-1 cytotox: 5.8µM*
